Active and inactive are the calls of the source.
Key:
[1] = E. coli DRC41 culture turbidity changes, primary screen, E. coli filamentation inducer project, strain DRC41, OD650, 48 h (AID 1152);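 also: E. coli MC1000 strain DRC41 lacking acrAB efflux pump and sulA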; conditions: E. coli DRC41 (acrAB sulA), higher = more signal, called active from +8 up or from −8 down
[2] = small-molecule binders of probe aLefty1, primary screen, biochemical, small-molecule microarray, 635/667 nm fluorescence (AID 1153); conditions: higher = more signal;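 also: score merges spot fluorescence with signal-to-noise ratio from the scanned slide images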
[3] = PSAC antagonists in infected red cells, primary screen, cell-based, P. falciparum Indochina, OD700, 1 h (AID 1154); conditions: P. falciparum Indochina infected RBC osmotic lysis, higher = more signal, called active from +8 up or from −8 down
[4] = PSAC antagonists in infected red cells, primary screen, cell-based, P. falciparum Indochina, OD700, 2 h (AID 1155);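 also: lysis reports solute entry through the parasite surface anion channel PSAC; channel blockers reduce lysis of infected cells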; conditions: P. falciparum Indochina infected erythrocytes, osmotic lysis OD700; higher = more signal, called active from +8 up or from −8 down
[5] = osmotic lysis modulators in infected erythrocytes, primary screen, PSAC antagonist project, cell-based, P. falciparum Indochina, OD700, 3 h (AID 1156); conditions: higher = more signal, called active from +8 up or from −8 down
[6] = PSAC antagonists in infected red cells, primary screen, cell-based, P. falciparum Indochina, OD700, 18 h (AID 1157); conditions: P. falciparum Indochina infected erythrocytes, osmotic lysis OD700, 18 h; higher = more signal, called active from +8 up or from −8 down
[7] = modulators of S6 phosphorylation in cells, primary screen, cell-based, A549, cytoblot, luminescence, serum-stimulated (AID 1158); conditions: A549 phospho-S6 cytoblot, 5 h, higher = more signal;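 also: serum-stimulated A549 lung adenocarcinoma cells; signal is phosphorylated S6 detected by cytoblot immunostaining with HRP secondary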
[8] = target: NADPH oxidase 2 (Homo sapiens) (UniProt P04839); experiment: NOX2-dependent H2O2 signal modulators, primary screen, NOX inhibitor project, cell-based, HEK293-NOX2, PMA-stimulated, Amplex Red fluorescence (AID 1159); conditions: 45 min, higher = more signal, called active from +8 up or from −8 down; also: test concentration not given here
NADPH oxidase 2 (Homo sapiens), sequence (P04839 whole entry, looked up): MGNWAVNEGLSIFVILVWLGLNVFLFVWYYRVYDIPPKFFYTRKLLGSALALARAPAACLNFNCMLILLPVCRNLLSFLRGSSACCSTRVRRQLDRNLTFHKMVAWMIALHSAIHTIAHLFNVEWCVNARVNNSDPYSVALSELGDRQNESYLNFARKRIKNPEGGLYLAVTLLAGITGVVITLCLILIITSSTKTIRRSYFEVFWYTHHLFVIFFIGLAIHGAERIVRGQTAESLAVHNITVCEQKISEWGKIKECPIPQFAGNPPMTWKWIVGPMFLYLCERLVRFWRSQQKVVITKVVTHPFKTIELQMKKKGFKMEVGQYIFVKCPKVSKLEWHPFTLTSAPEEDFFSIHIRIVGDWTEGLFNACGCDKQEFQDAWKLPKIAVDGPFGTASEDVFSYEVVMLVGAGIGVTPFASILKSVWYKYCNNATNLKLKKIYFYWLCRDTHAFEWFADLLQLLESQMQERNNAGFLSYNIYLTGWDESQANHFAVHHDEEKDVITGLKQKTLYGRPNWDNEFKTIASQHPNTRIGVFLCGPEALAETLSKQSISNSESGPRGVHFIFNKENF

[9] = target: NADPH oxidase 4 (Homo sapiens) (UniProt Q9NPH5); experiment: NOX4-dependent H2O2 signal modulators, primary screen, NOX inhibitor project, cell-based, HEK293-NOX4, tetracycline-induced, Amplex Red fluorescence (AID 1160); conditions: 45 min, higher = more signal, called active from +8 up or from −8 down
NADPH oxidase 4 (Homo sapiens), sequence (Q9NPH5 whole entry, looked up): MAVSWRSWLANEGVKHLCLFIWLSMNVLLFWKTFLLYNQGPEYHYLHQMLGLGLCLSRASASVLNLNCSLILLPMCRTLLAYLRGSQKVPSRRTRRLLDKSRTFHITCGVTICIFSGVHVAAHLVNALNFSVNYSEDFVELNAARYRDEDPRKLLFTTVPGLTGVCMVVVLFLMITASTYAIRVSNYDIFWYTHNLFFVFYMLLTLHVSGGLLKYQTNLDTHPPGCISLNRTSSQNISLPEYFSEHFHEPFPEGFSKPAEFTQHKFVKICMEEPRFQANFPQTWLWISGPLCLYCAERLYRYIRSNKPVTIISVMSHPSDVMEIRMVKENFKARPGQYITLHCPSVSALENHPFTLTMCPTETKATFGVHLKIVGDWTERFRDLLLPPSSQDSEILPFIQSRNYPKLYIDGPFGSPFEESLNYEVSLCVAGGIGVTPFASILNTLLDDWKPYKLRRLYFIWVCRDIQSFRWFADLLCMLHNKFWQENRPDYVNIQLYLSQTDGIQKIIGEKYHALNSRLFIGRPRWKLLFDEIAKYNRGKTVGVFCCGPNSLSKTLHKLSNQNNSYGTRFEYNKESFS

[10] = target: NADPH oxidase 5 (Homo sapiens) (UniProt Q96PH1); experiment: NOX5-dependent H2O2 signal modulators, primary screen, NOX inhibitor project, cell-based, HEK293-NOX5, Amplex Red fluorescence (AID 1161); conditions: HEK293-NOX5, ionomycin, 45 min, higher = more signal
NADPH oxidase 5 (Homo sapiens), sequence (Q96PH1 whole entry, looked up): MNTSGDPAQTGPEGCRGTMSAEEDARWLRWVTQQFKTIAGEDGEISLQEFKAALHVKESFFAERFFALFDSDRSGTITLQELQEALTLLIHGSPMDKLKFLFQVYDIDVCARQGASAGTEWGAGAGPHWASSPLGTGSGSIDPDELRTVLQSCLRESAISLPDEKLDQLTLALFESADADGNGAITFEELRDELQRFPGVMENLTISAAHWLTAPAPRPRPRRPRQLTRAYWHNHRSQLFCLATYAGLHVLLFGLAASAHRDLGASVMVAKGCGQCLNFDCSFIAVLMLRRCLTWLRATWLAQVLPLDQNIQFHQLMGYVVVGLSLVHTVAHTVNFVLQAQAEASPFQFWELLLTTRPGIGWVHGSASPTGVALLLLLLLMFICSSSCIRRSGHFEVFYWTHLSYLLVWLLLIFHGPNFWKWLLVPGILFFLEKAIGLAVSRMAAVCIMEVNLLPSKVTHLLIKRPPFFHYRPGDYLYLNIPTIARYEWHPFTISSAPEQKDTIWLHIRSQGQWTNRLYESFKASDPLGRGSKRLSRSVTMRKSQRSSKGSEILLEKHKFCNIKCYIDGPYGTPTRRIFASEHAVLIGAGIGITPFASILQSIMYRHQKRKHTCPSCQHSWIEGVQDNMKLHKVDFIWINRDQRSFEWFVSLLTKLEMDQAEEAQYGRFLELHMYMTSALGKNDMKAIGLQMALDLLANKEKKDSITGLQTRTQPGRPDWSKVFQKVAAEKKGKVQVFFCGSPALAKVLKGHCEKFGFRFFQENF

[11] = A549 cell viability effects, profiling panel, calcein-AM fluorescence, 48 h, basal (AID 1162); conditions: higher = more signal; also: test concentration not given here
[12] = adipocyte viability effects, profiling panel, cell-based, 3T3-L1 adipocytes, calcein-AM fluorescence, 48 h, basal (AID 1163); conditions: 3T3-L1 adipocytes viability, higher = more signal; also: test concentration not given here
[13] = HepG2 cell viability effects, profiling panel, calcein-AM fluorescence, 48 h, basal (AID 1164); conditions: higher = more signal; also: test concentration not given here
[14] = MM1S cell viability effects, profiling panel, calcein-AM fluorescence, 48 h, basal (AID 1165); conditions: higher = more signal;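 also: viability of MM1S multiple myeloma cells under basal unstimulated conditions; test concentration not given here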
[15] = basal RPMI8226 viability, no added stimulus, profiling panel, cell-based, calcein-AM fluorescence, 48 h, PK04 Diversity Set (AID 1166); conditions: RPMI8226 myeloma viability, higher = more signal;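 also: cells grown under basal conditions without added stimulus; test concentration not given here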
[16] = basal HepG2 mitochondrial membrane potential changes, profiling panel, cell-based, JC-1 fluorescence, 24 h, 100 nL compound (AID 1167); conditions: higher = more signal; also: test concentration not given here
[17] = basal 3T3-L1 adipocyte mitochondrial potential changes, profiling panel, cell-based, JC-1 fluorescence, 3T3-L1 adipocytes, 24 h, 100 nL compound (AID 1168); conditions: JC-1 mitochondrial fluorescence, higher = more signal, called active from +8 up or from −8 down; also: test concentration not given here
[18] = basal RPMI8226 mitochondrial membrane potential changes, profiling panel, cell-based, JC-1 fluorescence, 24 h, 100 nL compound (AID 1169); conditions: RPMI8226 myeloma, JC-1 mitochondrial potential fluorescence, higher = more signal; also: test concentration not given here
[19] = basal MM1S mitochondrial membrane potential changes, profiling panel, cell-based, JC-1 fluorescence, 24 h, 100 nL compound (AID 1170); conditions: higher = more signal; also: test concentration not given here
[20] = A549 lung cancer cell viability effects, profiling panel, resazurin fluorescence, 24 h, PK04 Diversity Set (AID 1171); conditions: higher = more signal, called active from +8 up or from −8 down; also: test concentration not given here

Compound | z-score [1] | composite z-score [2] | z-score [3] | z-score [4] | z-score [5] | z-score [6] | z-score [7] | z-score [8] | z-score [9] | z-score [10] | z-score [11] | z-score [12] | z-score [13] | z-score [14] | z-score [15] | z-score [16] | z-score [17] | z-score [18] | z-score [19] | z-score [20]
CC(C)C(=C=CC[C@H](O)c1cccc(OCCO)c1)C[C@H](O)COCc1ccccc1 | 0.142 (inactive) | 0.0455 | 12.8 (active) | 2.04 (inactive) | 0.367 (inactive) | 0.627 (inactive) | -0.145 | -1.77 (inactive) | -0.716 (inactive) | -2.13 | -0.0353 | -0.27 | -0.0485 | 0.0675 | -0.524 | -0.42 | -0.711 (inactive) | 0.259 | -0.615 | 1.25 (inactive)
CCOC(=O)C1=C[C@@H](C(C)C)N(S(=O)(=O)c2ccc(C)cc2)[C@H]1c1ccc(C(C)C)cc1 | -0.39 (inactive) | 0.262 | 0.431 (inactive) | 0.749 (inactive) | 0.4 (inactive) | 0.367 (inactive) | -0.234 | -0.5 (inactive) | -0.195 (inactive) | -0.151 | 0.012 | 0.256 | -0.493 | -0.955 | -2.18 | 7.47 | -0.0264 (inactive) | -0.0684 | -0.776 | 3.1 (inactive)
CC(=CC1CCCCC1)[C@@H](NC(=O)c1ccc(C(F)(F)F)cc1)c1ccc(-c2ccccc2)cc1 | -2.14 (inactive) | 0.117 | 3.47 (inactive) | 1.03 (inactive) | 0.482 (inactive) | 0.813 (inactive) | 0.299 | -0.709 (inactive) | -0.683 (inactive) | 0.0858 | -0.165 | -0.791 | -0.839 | -1.5 | -2.06 | -2.33 | -1.09 (inactive) | -0.515 | -0.693 | 0.334 (inactive)
CC(C)C(=C=CC[C@H](O)c1ccccc1OCCO)C[C@H](O)c1ccccn1 | 0.843 (inactive) | 0.129 | 4.75 (inactive) | 0.673 (inactive) | 2.42 (inactive) | 0.454 (inactive) | 1.16 | -0.222 (inactive) | -0.323 (inactive) | -1.28 | 0.82 | -0.27 | 1.33 | 0.198 | 0.0964 | 0.714 | 0.085 (inactive) | -0.332 | -1.3 | -0.607 (inactive)
O=C(CCN1CCOCC1)c1cccc(O)c1 | -0.202 (inactive) | 0.154 | 0.205 (inactive) | -1.48 (inactive) | -0.582 (inactive) | -1.68 (inactive) | 0.4 | -2.74 (inactive) | -0.206 (inactive) | 1.72 | 0.867 | 0.75 | -0.891 | -3.16 | -1.74 | 0.109 | -0.163 (inactive) | -0.0964 | -2.97 | 0.36 (inactive)
NC(=O)NCC#Cc1ccc2c(c1)[C@]1(C(=O)N2)[C@H](C(=O)N2CCCCCCC2)[C@H]2C(=O)O[C@H](c3ccccc3)[C@H](c3ccccc3)N2[C@@H]1c1ccc(OCCO)cc1 | -0.518 (inactive) | 1.4 | 2.66 (inactive) | 0.66 (inactive) | 0.391 (inactive) | 0.286 (inactive) | -0.378 | 1.35 (inactive) | -1.11 (inactive) | -0.67 | -0.0962 | -0.15 | -1.09 | -0.682 | -0.365 | -1.79 | -2.9 (inactive) | -0.165 | -0.781 | -0.316 (inactive)
CCOC(=O)C1=CCC(c2ccc(C#N)cc2)N(S(=O)(=O)c2ccc(C)cc2)C1 (stereo not given) | 0.26 (inactive) | 0.262 | 5.29 (inactive) | 1.12 (inactive) | 0.632 (inactive) | 0.557 (inactive) | -0.118 | 0.292 (inactive) | 0.62 (inactive) | -0.303 | -1.14 | -0.68 | 0.109 | -0.548 | -0.741 | -0.259 | 0.345 (inactive) | -0.516 | -1.71 | -0.343 (inactive)
O=C1OCCC/C=C\[C@H]2OC34C=CCN(Cn5nnc6ccccc65)C(=O)[C@H]3N(CCCCCO)C(=O)[C@@H]4C12 (stereo not given in full) | 0.246 (inactive) | 0.278 | 2.6 (inactive) | 0.0767 (inactive) | -0.212 (inactive) | 0.479 (inactive) | -0.339 | 0.871 (inactive) | -0.167 (inactive) | 1.15 | -0.452 | 1.05 | -1.02 | -0.496 | 0.424 | 0.19 | 0.0884 (inactive) | -0.212 | 0.37 | 0.0684 (inactive)
CC(C)c1ccc(NN2C(C(O)c3cccc(O)c3)C=CC3C(=O)N(c4ccccc4)C(=O)C32)cc1 (stereo not given) | -0.833 (inactive) | 0.0523 | 8.05 (active) | 1.14 (inactive) | 1.5 (inactive) | 1.64 (inactive) | -0.83 | -2.01 (inactive) | -5.51 (inactive) | -4.13 | -1.09 | -0.35 | -0.753 | -0.26 | -0.237 | -1.85 | -0.948 (inactive) | -0.554 | -0.749 | 0.403 (inactive)
CC(C)NC(=O)[C@@]1(Cc2ccccc2I)c2ccccc2C(=O)N(Cc2ccccc2)[C@H]1c1ccc(CO)cc1 | -0.668 (inactive) | 0.018 | 4 (inactive) | 0.644 (inactive) | 1.19 (inactive) | 0.374 (inactive) | -0.0212 | 1.32 (inactive) | 1.07 (inactive) | 0.909 | -0.547 | -0.405 | -0.513 | 0.525 | -0.651 | 0.798 | -1.19 (inactive) | -0.638 | -0.715 | 1.29 (inactive)
C=CCNC(=O)[C@@H]1[C@H]2C(=O)O[C@H](c3ccccc3)[C@H](c3ccccc3)N2[C@H](c2ccc(OCCO)cc2)[C@@]12C(=O)Nc1ccccc12 | 1.52 (inactive) | 0.0235 | 5.12 (inactive) | 0.39 (inactive) | -0.844 (inactive) | 0.002 (inactive) | 4.16 | 1.38 (inactive) | 0.767 (inactive) | -0.355 | 1.66 | 1.59 | 0.521 | 0.491 | 0.0581 | -0.912 | 1.01 (inactive) | -0.725 | 0.224 | -0.0995 (inactive)
COc1ccc([Si](C)(C)[C@H]2[C@H](CCn3cc(CCO)nn3)O[C@@]3(C(=O)N(Cc4ccc(N5CCOC5=O)cc4)c4ccccc43)[C@@H]2C)cc1 | 0.176 (inactive) | 0.308 | 33.4 (active) | 34.8 (active) | 2.62 (inactive) | 6.01 (inactive) | 0.711 | -0.564 (inactive) | 2.16 (inactive) | -0.419 | 0.252 | 0.469 | 0.161 | -3.07 | -2.73 | 0.484 | 0.854 (inactive) | -0.911 | -1.33 | -1.75 (inactive)
CC=CC(O)C1C=CC2C(=O)N(c3ccccc3)C(=O)C2N1Nc1ccc(C(C)C)cc1 (stereo not given) | -1.63 (inactive) | 0.424 | 20.2 (active) | 7.4 (inactive) | 1.39 (inactive) | 1.68 (inactive) | -0.521 | -0.68 (inactive) | -3.67 (inactive) | -4.2 | 0.0409 | 0.146 | 0.645 | -0.0872 | -0.849 | -1.09 | -1.32 (inactive) | -0.467 | -1.08 | -1.65 (inactive)
CCCC[C@H]1OB(O)C[C@H]2C1=C(C)C[C@H]1C(=O)N(Cc3ccccc3)C(=O)[C@H]12 | 1.53 (inactive) | -0.147 | 1.27 (inactive) | 0.0503 (inactive) | -0.348 (inactive) | 0.157 (inactive) | 0.918 | 0.0393 (inactive) | 0.765 (inactive) | 0.789 | 0.601 | 0.379 | -0.152 | -0.551 | -0.0458 | -0.432 | 0.203 (inactive) | -0.333 | 0.625 | 0.174 (inactive)
